In PubChem BioAssay AID1259370 (Center for Chemical Genomics, University of Michigan, 2018) one finds z-score data, which are given here for 62 compounds.

The structures appear in SMILES notation. About 680 (0.72%) of roughly 94,000 compounds were called active. Cut-off read from the data, not from the text of the source: active = z-score above about 3.2; inactive = the rest. Shown is part of a subset that was picked to be rich in actives.

The target of this test is M-phase inducer phosphatase 2 (Homo sapiens) + Cyclin-dependent kinase 2 (Homo sapiens) + Cyclin-A2 (Homo sapiens) (UniProt P30305+P24941+P20248). The test can be described thus: primary biochemical HTRF screen for blockers of M-phase inducer phosphatase 2 binding to CDK2/cyclin A (AID 1259370). To be noted: HTRF CDC25B-CDK2/CyclinA binding, anti-His/anti-Flag; active compounds read high. Background: In TR-FRET formats the signal depends on donor and acceptor labels being close together.
In the case of `Cn1c(=O)n(C)c2cc(CNC3CCCCC3)ccc21`, the z-score is -1.66 (inactive).
With `COc1ccc(-n2cnc3cc(NCc4ccco4)ccc32)cc1`, the z-score was -1.6 (inactive).
The value for `O=C(Nc1ccccc1)N1CCN(Cc2ccccc2)CC1` was 4.1 (inactive); that for `CCc1cc2c(cc3c(=O)n(CC(=O)NCCCOC)nc(CC)n32)s1` was -1.5 (inactive).
In the case of `Cc1cc(C(=O)O)c2cc(Br)ccc2n1`, the z-score is -1.02 (inactive).
For `COCCOC(=O)C1=C(C)Nc2nc3ccccc3n2C1c1cccc(F)c1` (configuration not stated) the value was -1.51 (inactive); for `COC(=O)C1=C(OC(=O)COc2ccccc2)c2ccccc2S(=O)(=O)N1C`, -1.66 (inactive); for `CCOC(=O)C1=C(C)NC2=C(C(=O)c3ccccc32)C1c1ccc(OC(=O)c2ccccc2)cc1` (configuration not stated), 11.9 (active).
The value for `Cc1ccc(N(CC(=O)NC(C(C)C)C(C)C)S(C)(=O)=O)cc1Cl` was -1.52 (inactive).
For the compound `COc1ccc(OC)c(C2CC(=O)N3CN(c4ccccc4OC)CSC3=C2C#N)c1` (configuration not stated), the z-score was 3.41 (active).
As for `O=C1c2ccccc2C(Nc2ccc3c(c2)OCCO3)N1c1ccc(Cl)cc1` (configuration not stated), the z-score was 1.04 (inactive).
For `COc1ccc(OCC(O)CN2CCC(C)CC2)cc1` (configuration not stated) the value was 1.91 (inactive).
The value for `CC(C)CC(=O)Nc1ccc2nsnc2c1` was -1.58 (inactive).
For the compound `CC(C)NC(=O)Nc1ccc2snnc2c1`, the z-score is 5.16 (active).
In the case of `Cc1cccn2c(=O)c3cc(C(=O)NCc4cccs4)n(C)c3nc12`, the z-score is -2.17 (inactive).
For `CCOC(=O)c1sc(NC(=O)c2cc3ccccc3o2)c(C(=O)OCC)c1C` the value was -1.55 (inactive); for `O=C(CN1CCN(c2ccccn2)CC1)c1ccc2c(c1)CCN2`, -2.4 (inactive).
`NC(=O)c1c(NC(=O)c2ccc(Br)o2)sc2c1CCCC2`: the z-score is -10.5 (inactive).
For `CCCc1nc2sc3c(OCC)ncnc3c2c2c1COC(C)(C)C2` the value was 0.03 (inactive); for `COc1ccc(OC)c(C2C(C#N)=C3N=C(N)c4ccccc4N3C3=C2C(=O)CCC3)c1` (configuration not stated), 0.51 (inactive).
For `CCn1c(COC)nc2ccccc21` the value was -0.64 (inactive); for `CC(C)C(=O)Nc1sc2c(c1C(=O)O)CCCC2`, -2.62 (inactive).
The value for `CCN1CCCC1CNC(=O)c1nnc(CS(=O)(=O)c2ccccc2)o1` (configuration not stated) was 7.59 (active); that for `O=C(CSc1ccc(-c2cccs2)nn1)N1CCCc2ccccc21` was -0.97 (inactive); that for `Cc1cc(C)cc(NS(=O)(=O)c2ccc3c(c2)n(C)c(=O)n3C)c1` was -1.42 (inactive).
For `COc1cc(C2CC(=O)N3CN(c4ccccc4)CSC3=C2C#N)ccc1O` (configuration not stated), the z-score was 0.52 (inactive).
The value for `O=C(/C=C/c1ccc(Cl)cc1)Nc1ccc(-c2nc3ccccc3o2)c(O)c1` was -2.66 (inactive).
On to `Cc1ccc(C)c(C(=O)CSc2n[nH]c(-c3ccco3)n2)c1`, for which the z-score is 8.74 (active).
The value for `COc1ccccc1-c1nnc(SCc2ccc(F)cc2)o1` was 1.82 (inactive); that for `O=C(NCCN1CCOCC1)c1nnc(CS(=O)(=O)c2ccccc2)o1` was -1.86 (inactive).
As to `Cc1ccccc1NC(=O)NCc1ccco1`, the z-score is -0.44 (inactive).
The value for `CCOc1ccc(C2CC(=O)N3CN(c4ccc(OC)cc4OC)CSC3=C2C#N)cc1OC` (configuration not stated) was 3.34 (active); that for `Fc1ccc(C(Nc2ccccc2)c2nnc(-c3ccccc3)o2)cc1` (configuration not stated) was 0.64 (inactive).
For `Cc1nc(N2CCCCC2)cc(N2CCN(S(=O)(=O)c3ccc(F)cc3)CC2)n1` the value was -1.52 (inactive); for `O=C(/C=C/c1cccc([N+](=O)[O-])c1)Nc1ccc(O)c(-c2nc3ccccc3o2)c1`, -3.5 (inactive).
With `COC(=O)c1ccc([C@@H]2Nc3ccc(F)cc3[C@@H]3C=CC[C@@H]32)cc1`, the z-score was -0.78 (inactive).
For the compound `CC(C)S(=O)(=O)c1cscc1N/C=C(/C#N)C(=O)C1CC1`, the z-score was 0.29 (inactive).
For `CC1CCCC(NC(=O)c2cc3c(s2)-c2ccccc2OC3)C1C` (configuration not stated) the value was -0.62 (inactive); for `CNC(=O)c1c(NC(=O)c2cc(=O)c3ccccc3o2)sc2c1CCCC2`, -0.57 (inactive).
The value for `Cc1c(C=O)c(=O)oc2c3c4c(cc12)CCCN4CCC3` was 16.4 (active).
The value for `C#CCSc1nc2c(c(=O)[nH]1)C(c1ccc(OCCCC)cc1)CC(=O)N2` (configuration not stated) was -1.04 (inactive).
Consider `Cc1nc2ccccc2nc1NO`, for which the z-score was 1.05 (inactive).
Take `CCOC(=O)C(Sc1nc(N2CCOCC2)c2c(c1C#N)CC(C)(C)OC2)c1ccccc1` (configuration not stated): the z-score is -1.85 (inactive).
For `CCCCN(CC)C(=O)c1nn(C)c2c1COc1ccccc1-2` the value was -1.21 (inactive).
For `CCC(C)NC(=O)C1CCN(C(=O)c2sccc2-n2cccc2)CC1` (configuration not stated) the value was -1.11 (inactive).
The value for `CCSc1ncc(Cl)c(C(=O)Nc2nc(C)c(C(=O)OCC(C)C)s2)n1` was -1.22 (inactive).
Turning to `O=C1C2N=NN(Cc3cccc(F)c3)C2C(=O)N1c1ccccc1` (configuration not stated), the z-score is 0.2 (inactive).
The value for `C=CCN1C=C(OC(=O)COc2ccccc2)c2ccccc2S1(=O)=O` was -2.21 (inactive); that for `Cc1nc2sc(C(c3cccc(Cl)c3)N3CCN(c4ccccc4)CC3)c(O)n2n1` (configuration not stated) was -0.28 (inactive).
For `CCOC(=O)c1c(N)sc2c1CCN(C(C)=O)C2` the value was -2.08 (inactive).
The value for `COc1ccc(C2CC(=O)c3cc(-c4nc(-c5ccc(F)cc5)cs4)c(=O)[nH]c3C2)cc1` (configuration not stated) was -1.13 (inactive); that for `Cc1ccc(CNc2n[nH]c(-c3ccco3)n2)cc1` was -1.84 (inactive).
Turning to `COc1ccccc1-c1nc(SCC(=O)c2ccc(Br)cc2)n[nH]1`, the z-score was -0.98 (inactive).
For `CCCc1c(C)nc2ncnn2c1Nc1ccc(CC)cc1` the value was -2.22 (inactive).
The value for `N#CC1=C2SCN(c3ccc(F)cc3)CN2C(=O)CC1c1ccc(Br)cc1` (configuration not stated) was 2.31 (inactive).
As to `NC(=O)C1CCN(CC(O)COc2ccc(Cl)c(Cl)c2)CC1` (configuration not stated), the z-score was -0.09 (inactive).
With `CCc1cccc(-n2nnc(S(=O)(=O)c3ccc(C)cc3)c2C)c1`, the z-score is -0.89 (inactive).
For the compound `CSC1=C(C#N)C(c2ccccc2C)CC(=O)N1` (configuration not stated), the z-score was -0.39 (inactive).
For `O=C1c2ccc3c4c(ccc(c24)C(=O)N1c1ccccc1)C(=O)N(c1ccccc1)C3=O` the value was -2.52 (inactive); for `O=C(CSc1ncnc2nc[nH]c12)c1ccc(O)c(O)c1`, 2.58 (inactive).
As to `CCOc1cccc2c1N[C@@H](c1ccc(C(=O)O)cc1)[C@H]1CC=C[C@@H]21`, the z-score is 11.8 (active).
The value for `O=C(NC1CCc2ccccc21)c1cc2c(s1)CCC2` (configuration not stated) was -1.04 (inactive).
